Screens: PubChem, National Center for Advancing Translational Sciences (NCATS)
Lamin A splicing: modulators of lamin A splicing; HeLa LMNA splicing GFP/RFP minigene ratio, 48 h; Potency, µM (series often up to 46.1 µM), for the others: at the top dose ratio change, negative = inhibition, usual class: inhibitors; actives 0.01% (n = 200,000); active = well fitted inhibition curve with a large enough effect in the signal ratio, with a control signal flat, not every such curve was filed as active; inconclusive = small, poorly fitted or top-dose-only effect, or effect the other way, or a change in a side signal; the % refers to the signal ratio; note: % is set by controls: 0 for no effect and ±100 for the full control effect
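S3 HeLa cells stably expressing lamin A-EGFP splicing minigene plus DsRed2, 600 cells/well, 48 h compound exposure at 37C. Laser-scanning cytometry; analysed as GFP (500-530 nm)/RFP (575-640 nm) total intensity ratio; 0.5% DMSO vehicle.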
HPGD inh: inhibitors of human 15-hydroxyprostaglandin dehydrogenase (HPGD); P15428; purified HPGD, NADH fluorescence kinetic, PGE2 substrate; Potency, µM, inactives show at the top dose activity change, negative = inhibition, most hits filed as inhibitors; actives 4.3% (n = 150,000); AID 894; active = well fitted inhibition curve with a large enough effect, not every such curve was filed as active; inconclusive = small, poorly fitted or top-dose-only effect, or another doubt; inactive = no such curve, though single readings can be large or run the other way; note: % is set by controls: 0 for no effect and ±100 for the full control effect
Target sequence (P15428 whole entry, looked up): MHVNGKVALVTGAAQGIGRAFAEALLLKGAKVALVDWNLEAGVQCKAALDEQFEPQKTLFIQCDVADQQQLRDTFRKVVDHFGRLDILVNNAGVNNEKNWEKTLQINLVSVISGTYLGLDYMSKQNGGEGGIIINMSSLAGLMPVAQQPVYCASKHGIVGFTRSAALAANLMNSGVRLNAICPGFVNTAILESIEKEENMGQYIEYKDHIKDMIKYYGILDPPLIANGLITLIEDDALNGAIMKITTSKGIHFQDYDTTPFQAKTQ
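20 nM HPGD preincubated 15 min at room temperature with compound in 50 mM Tris-HCl pH 8, 0.01% Tween 20. Started with 1 mM NAD+ and 30 uM prostaglandin E2; NADH fluorescence (360/450 nm) read 5 times over 30-s intervals, last minus first.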
HTT aggregate: reduces HttQ103-GFP aggregates in PC12 cells | PC12 HttQ103-GFP aggregates, Acumen cytometry, 40 h | Potency, µM (highest dose often 46.1 µM), inactives show top-dose activity change, negative = inhibition, usual class: inhibitors | actives 1.1% (n = 220,000); note: % is set by controls: 0 for no effect and ±100 for the full control effect; nearly all actives have a fitted effect of over 60% in size
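Compounds (qHTS titration) were added to PC12 cells expressing an ecdysone-driven HTT exon 1 Q103–GFP fusion after induction with 100 nM tebufenozide. Aggregate formation was measured as GFP objects in cell lysates.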
ALDH1A1 block: ALDH1A1 (human) enzyme inhibition | P00352 | actives 7.3% (n = 220,000) | Potency, µM (titrated, usually from 75.3 µM), for the others: at the top dose activity, negative = inhibition, actives largely listed as inhibitors | Purified ALDH1A1, NADH fluorescence, propionaldehyde substrate; active = well fitted inhibition curve with a large enough effect, not every such curve was filed as active; inconclusive = small, poorly fitted or top-dose-only effect, or another doubt; inactive = no such curve, though single readings can be large or run the other way;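 note: plate controls were no enzyme wells and a reference inhibitor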
Target sequence (P00352 whole entry, looked up): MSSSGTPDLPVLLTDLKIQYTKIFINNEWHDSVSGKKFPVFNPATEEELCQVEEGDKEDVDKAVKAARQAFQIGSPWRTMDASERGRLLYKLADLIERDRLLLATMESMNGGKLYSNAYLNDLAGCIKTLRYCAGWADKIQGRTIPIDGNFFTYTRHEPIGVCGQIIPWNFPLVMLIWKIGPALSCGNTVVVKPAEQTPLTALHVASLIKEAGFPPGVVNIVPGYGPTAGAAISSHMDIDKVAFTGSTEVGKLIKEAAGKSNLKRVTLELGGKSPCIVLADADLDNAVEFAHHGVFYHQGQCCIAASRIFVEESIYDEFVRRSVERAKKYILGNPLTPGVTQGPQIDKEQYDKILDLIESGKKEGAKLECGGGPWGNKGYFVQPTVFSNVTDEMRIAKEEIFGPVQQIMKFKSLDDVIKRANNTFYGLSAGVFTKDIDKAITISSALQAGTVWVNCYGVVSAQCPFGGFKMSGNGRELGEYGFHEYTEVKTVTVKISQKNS
HTT ATP protect: Huntington cell model cytoprotection by ATP luminescence; Potency, µM (top dose mostly 56.4 µM), without a hit: cytoprotection (ATP increase), hits mostly activators; PC12 HTT-Q103 induced, cytoprotection, ATP luminescence, 40 h; actives 0.14% (n = 230,000); AID 1471; note: % of control where 0% means no effect; nearly all actives have a fitted effect of over 45% in size
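Rat PC12, Q103 Htt exon1-GFP fusion, ecdysone promoter; tebufenozide inducer 100 nM final; compound titration; qHTS, 1500 cells/well; ATPlite luminescent read.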
Starred values were filed as active, the others as inactive; ? = inconclusive; nt = no result shown; [ ] = dose if it differs, or a comment. This is a sample that favours compounds with a hit; in the whole collection about 8.8% have one here. Unless noted, calls come from the whole dose curve; as a rule, active = well fitted curve in the direction sought with a large enough effect; inconclusive = small, poorly fitted or top-dose-only effect, or another doubt; inactive = no such curve, though single readings can be large; an effect the other way counts as inactive or inconclusive. Potency is the fitted concentration of half-maximal effect.

SMILES	Lamin A splicing	HPGD inh	HTT aggregate	ALDH1A1 block	HTT ATP protect
Cc1ccc(C)c(NC(=O)CSc2ccc(-c3ccco3)nn2)c1	-2%	-21%	6%	3.2µM*	2%[10 µM]
CCOC(=O)C1=C(C)Nc2ccccc2N=C1NC(=O)c1cccc(S(=O)(=O)N(C)C)c1	-8%	1%	6%	0%	-24%
CCC(Sc1nnc(-c2ccc(OC)cc2)c(-c2ccc(OC)cc2)n1)C(=O)Nc1cccc(OC)c1 (configuration not stated)	-2%[46 µM]	nt	nt	nt	nt
O=[N+]([O-])c1cc(Cl)cc2c1nc(NCCO)c1ccccc12	nt	-12%	-1%[9.22 µM]	?	-5%[10 µM]
CCCn1c(N2CCN(C(=O)NCc3ccccc3)CC2)nc2ccccc21	nt	nt	16%[9.22 µM]	nt	27%[10 µM]
O=C(/C=C/c1ccco1)Nc1cc(Cl)ccc1C(=O)O	-21%	32µM*	1%	?	-19%[10 µM]
CCOC(=O)C1(C)/C(=N/Nc2ccccc2OC)C(=O)C(=O)N1c1ccccc1 (configuration not stated)	3%[46 µM]	nt	nt	24µM*	nt
Cc1ccc2[nH]c3nc(CCCn4ccnc4-c4ccccc4)nnc3c2c1	nt	nt	nt	-11%[13.5 µM]	1µM*
COc1ccccc1CNC(=O)c1cccc(-c2ccccc2OC)n1	nt	7.9µM*	nt	32µM*	-67%
O=c1c2c(ncn2C2CCCC2)n(Cc2ccccc2)c(=O)n1CCOc1ccccc1	?	-19%	-10%	11%	-4%[10 µM]
CC(C)COC(=O)c1ccc(N)cc1	?	nt	9%	nt	-18%
COc1ccc2c(c1)CCc1c(C(=O)NCc3ccc(F)cc3)noc1-2	-10%	1%	12%	1%	-12%[10 µM]
Cc1[nH]n(C(N)=S)c(=O)c1N=Nc1ccc2ccccc2c1	?	nt	-20%	7.9µM*	-36%
C#CCNc1nc(C)nc2c1nnn2Cc1ccccc1F	11%	-4%	-26%[9.22 µM]	11µM*	-3%[10 µM]
Nc1c(CC(=O)O)cccc1C(=O)c1ccc(Br)cc1	?	nt	3%	nt	?
O=C(O)c1cc(S(=O)(=O)NCc2ccco2)c(Cl)cc1Cl	0%	-18%	5%	20µM*	2%
COc1ccc(-c2nc3c(c4c2C[C@H](c2ccccc2)OC4)CN(S(=O)(=O)c2ccc(C#N)cc2)CC3)c(C)c1	?	1%	nt	0.5µM*	-16%[10 µM]
CN(CCc1ccccn1)C1CC(=O)N(c2ccc(Cl)cc2)C1=O (configuration not stated)	8%	-22%	16%	25µM*	4%
CC(C)(C)OC(=O)N1CCC(c2c(C(=O)NCc3ccccc3)cnn2-c2ccc(F)cc2)CC1	-13%[46 µM]	nt	nt	nt	nt
COc1cc(NS(=O)(=O)c2c(C(=O)N3CCCCC3)c(C)n(C)c2C)cc(OC)c1OC	27%[46 µM]	nt	nt	nt	nt
O=C(NCCN1CCOCC1)c1csc2c1CCCCC2	17%	-14%	-6%	-1%	3%
CCOC(=O)C1CCN(C(=O)c2ccc(NC(=O)C3CCCO3)cc2)CC1 (configuration not stated)	-11%	25µM*	-19%	1%	-7%[10 µM]
CCc1ccc2c(c1)c1nnc(NN)nc1n2CC	?	?	-2%	2.8µM*	-17%[10 µM]
COCCn1c(=O)c(-c2ccc(F)cc2)nc2cnc(N(C)C)nc21	8%	nt	nt	?	-34%
CS(=O)(=O)N1CC(C(=O)NC2CC2)Oc2ccc(Cl)cc21 (configuration not stated)	7%	-2%	20%	6%	-4%
SMILES	Lamin A splicing	HPGD inh	HTT aggregate	ALDH1A1 block	HTT ATP protect
CCN(CC)c1ccc(N)cc1	nt	-16%	nt	3.2µM*	-53%
O=c1/c(=C/c2ccco2)sc2n1CN(c1cccc(Br)c1)CN=2	3%	25µM*	-23%	?	-3%
Nc1cccc(-n2nnnc2CN2CCOCC2)c1	-12%	0%	-6%	?	2%[10 µM]
O=C(CSCc1cccc(Br)c1)N=Nc1c(O)[nH]c2ccccc12	10%	-15%	-1%	7.9µM*	-13%
CCNc1ncc2nc(-c3ccc(OC)cc3)c(=O)n(CCC#N)c2n1	4%	nt	nt	?	-6%
N#CCN1CCC(c2cc(-c3ccco3)n[nH]2)CC1	-5%[46 µM]	nt	-8%	22µM*	-29%
Cc1cc2oc3c(c(=O)c2cc1C)C(c1ccc(F)cc1)N(CCCN1CCOCC1)C3=O (configuration not stated)	2%	-18%	?	7.1µM*	-18%[10 µM]
CCCN1C(=O)/C(=C/c2ccc3c(c2)OCO3)NC1=S	nt	nt	-6%	2.2µM*	-7%
Cc1ccc(CNC(=O)Cn2cc(C(=O)c3ccc(Cl)cc3)c(=O)c3ccc(C)nc32)cc1	8%[46 µM]	nt	nt	nt	nt
Cc1ccc(N2C(=O)CC(Sc3ccccc3C(=O)O)C2=O)c([N+](=O)[O-])c1 (configuration not stated)	?	nt	5%[9.22 µM]	2µM*	2%[10 µM]
COc1ccc(/C=C(\C#N)C(=O)c2c(C)[nH]c3ccccc23)cc1OC	8%	-2%	11%	10%	-15%[10 µM]
Cc1cccc(Nc2nc3ccccc3s2)c1C	?	-11%	-12%	4%	nt
COC(=O)c1sc(Nc2ccccc2)nc1C	10%	22µM*	-2%	-4%	1%
c1ccc2c3c([nH]c2c1)[C@@H]1[C@H]2CC[C@H]([C@H]4CCCN[C@H]42)N1CC3	-16%	?	nt	-8%[20.9 µM]	-4%[40.3 µM]
CCC(CC)C(=O)Nc1cc(-c2cn3cccnc3n2)ccc1OC	5%[46 µM]	nt	nt	nt	nt
CCCCNC(=S)NCc1ccc2[nH]c3c(c2c1)CCCC3	28%[9.22 µM]	nt	-17%	7%	-50%
Cc1sc2nc(CN3CCOCC3)nc(Oc3ccc(NC(=O)c4ccco4)cc3)c2c1C	2%	nt	16%	18µM*	-15%[10 µM]
OCC1OC(/C=C\c2ccccc2)C=CC1Oc1ccc2c(c1)OCO2 (configuration not stated)	nt	nt	nt	?	11%[10 µM]
O=c1c2cc(NC(=S)N3CCCCC3)ccc2nc2n1CCCCC2	nt	nt	-11%	?	-12%
O=C(/C=C/c1ccc(F)cc1)NCc1cccs1	5%	-13%	6%	-6%	11%[10 µM]
COc1cccc(NC(=S)/C(=C(\[O-])c2ccc(OC(F)F)cc2)[n+]2ccccc2)c1	-3%[46 µM]	nt	-14%	20µM*	-5%[10 µM]
Cc1cc(C)c2nc3c(c([C@H](O)C4CCCCN4)c2c1)CC/C3=C/c1ccc(Cl)cc1 (some centres not stated)	nt	-1%	nt	10%[13.5 µM]	nt
COc1ccc(-c2nc(N)n(C(=O)c3ccccc3Cl)n2)cc1	-13%	-13%	-2%	0%	-11%[10 µM]
COCC(=O)N1CCC[C@@]2(CCN(Cc3nccs3)C2)C1	nt	-10%	nt	5%	13%
